AMA1-RON2 inh = inhibitors of Plasmodium falciparum AMA1-RON2 interaction; AlphaScreen AMA1-biotinylated RON2 peptide binding; Potency, µM (titrated, usually from 58.2 µM), inactives show at the top dose activity change, negative = inhibition, hits mostly inhibitors; hit rate 0.2% among 360,000; AID 720542;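 also: 0% = vehicle wells and -100% = peptide control; nearly all actives have a fitted effect of over 45% in size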
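AMA1 (3D7) with his tag at 25 nM final met compounds first, then biotinylated RON2 peptide at 25 nM; detection used donor plus acceptor beads, 10 µg/mL apiece, read by AlphaScreen after 30 min at room temperature.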
Vaccinia mCherry = inhibitors of vaccinia virus infection (mCherry reporter signal) | Potency, µM (top dose mostly 36.5 µM), without a hit: top-dose activity change, negative = inhibition, most hits filed as inhibitors | Vaccinia virus mCherry reporter infection, fluorescence | hit rate 0.63% among 310,000 | AID 720579; calls by dose curve; tested in A549 cells; also: nearly all actives have a fitted effect of over 35% in size
Pf growth 96h = inhibits malaria parasite growth, 96 h. P. falciparum luciferase reporter growth, 96 h. hit rate 6.9% among 320,000. AID 504834. Potency, µM (top dose mostly 28.7 µM), inactives show top-dose activity change, negative = inhibition, hits mostly inhibitors
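Erythrocytes infected with luciferase-expressing P. falciparum were dispensed at 2% hematocrit and 0.05% parasitemia (final), then incubated with compounds 96 hours at 37 C in 5% CO2. Luminescence after detection reagent addition reported growth.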
Pf growth 48h = inhibits P. falciparum growth in the first generation, 48 h | P. falciparum luciferase growth in erythrocytes, 48 h | Potency, µM (doses to about 28.7 µM), without a hit: at the highest dose activity change, negative = inhibition, hits mostly inhibitors | hit rate 5.9% among 310,000
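Read-out is firefly luciferase luminescence from an integrated reporter in P. falciparum, so falling signal marks reduced parasite growth. Infected erythrocytes were at 2% hematocrit and 0.1% parasitemia (final) in Albumax-supplemented RPMI 1640.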
VACV Venus inh = inhibitors of vaccinia virus (Venus reporter); Potency, µM (titrated, usually from 36.5 µM), without a hit: at the top dose activity change, negative = inhibition, hits mostly inhibitors; hit rate 0.46% among 330,000; AID 720580; Vaccinia virus Venus reporter expression, fluorescence; calls by dose curve; tested in A549 cells; also: nearly all actives have a fitted effect of over 30% in size
* marks the source's active call; other numbers are inactive results; i = inactive; ? = inconclusive; · = no result given; [ ] = dose if it differs, or a comment. This is a sample that favours compounds with a hit; in the whole collection about 8.7% have one here. Unless noted, calls follow the shape of the dose curve; as a rule, active = well fitted curve in the direction sought with a large enough effect; inconclusive = small, poorly fitted or top-dose-only effect, or another doubt; inactive = no such curve, though single readings can be large; an effect the other way counts as inactive or inconclusive. Unless noted, % is scaled to controls: 0 for no effect and ±100 for the full control effect; potency is read from the fitted curve at half-maximal effect.

SMILES	AMA1-RON2 inh	Vaccinia mCherry	Pf growth 96h	Pf growth 48h	VACV Venus inh
COc1ccc(Cl)cc1NC(=O)C1COc2ccccc2O1 (stereo not given)	6%	·	-7%	6%	·
CC(C)C[C@H](NC(=O)c1nc[nH]c1C(=O)N1CCN(C(=O)OC(C)(C)C)CC1)C(=O)OCc1ccccc1	129%	i	?	?	-13%
CCOc1cc(Cl)c(S(=O)(=O)n2cc(C)nc2CC)cc1Cl	·	-14%[7.34 µM]	·	·	-15%[7.34 µM]
CCOCCCNc1ncnc2c1[nH]c1ccccc12	11%	·	?	10µM*	?
CCCCN(CCCNc1ncnc2nc[nH]c12)c1ccccc1	12%	?	12µM*	?	?
COc1ccc(OC)c(CN2CCN(C(=O)CNC(=O)c3ccc(C(C)(C)C)cc3)CC2)c1	-13%	·	12µM*	?	·
C=CCN1C(=O)/C(=C2/Sc3ccc(OC)cc3N2CC)SC1=S	10%	·	?	-12%	·
O=C(Nc1ccc(F)cc1Cl)n1ncc2cc(Cl)ccc21	·	-7%	·	·	-20%
COc1cc(NC(=O)Cn2c(-c3cncs3)nc3ccccc32)cc(OC)c1OC	-6%	·	18%	2.3µM*	·
CCSc1nc2c([nH]c3ccccc32)c(=O)n1-c1ccc(F)cc1	·	-19%	·	·	-26%
CCOc1ccc(-c2nc3c(c(CC)nn3-c3ccccc3)c3cc(OC)c(OC)cc23)cc1	·	-3%	·	·	12%
O=C1CN(/N=C/c2ccc([N+](=O)[O-])o2)C(=O)N1	-11%	-11%	4.1µM*	13µM*	-9%
O=C(c1ccc(-c2ccccc2)cc1)N1CCN(c2ncccn2)CC1	-14%	-12%	10µM*	-7%	-2%
COc1ccc(CCNC(=O)C(=O)NCCC2CCCCN2S(=O)(=O)c2cccs2)cc1 (stereo not given)	9%	?	7.4µM*	?	-22%
Cc1csc(Sc2nc3c(c(=O)[nH]c(=O)n3C)n2Cc2ccccc2Cl)n1	-8%	·	-9%	-19%	·
CCOc1ccc(Nc2nc(NCC3CCCO3)c3ccccc3n2)cc1 (stereo not given)	-25%	-19%	-19%	1.2µM*	?
Oc1ccccc1-c1nc(NCc2ccccc2)c2ccccc2n1	20%	-15%	?	?	?
CCn1c2ccccc2c2cc(NC(=O)c3cccc(OC)c3OC)ccc21	-3%	-10%	4.1µM*	-15%	?
O=C(Oc1ccc2cccc(OC(=O)N3CCOCC3)c2c1)N1CCOCC1	9%	-6%	?	·	-1%
Cc1ccc(S(=O)(=O)N2CCC3(CC2)OCCN3S(=O)(=O)c2cccs2)cc1	-15%	i	?	?	-4%
COc1ccc(CN(Cc2ccccc2)C(=O)c2ccno2)cc1COc1ccc(NC(C)=O)cc1	·	i	·	·	-8%
COc1ccccc1-c1c(-c2ccc(O)cc2O)n[nH]c1C(F)(F)F	69%	·	13µM*	?	·
Cc1ccc(S(=O)(=O)Nc2ccc(Nc3ccccc3)cc2)cc1	-13%	?	?	-34%	-9%
O=C(O)CCC(=O)N1N=C(c2c(-c3ccccc3)c3cc(Cl)ccc3[nH]c2=O)CC1c1ccco1 (stereo not given)	-1%	-13%	?	?	-4%
CCOC(=O)Cn1c(S(=O)(=O)Cc2ccc(Cl)cc2)nc(-c2ccccc2)c1-c1ccccc1	-6%	·	10µM*	?	·
SMILES	AMA1-RON2 inh	Vaccinia mCherry	Pf growth 96h	Pf growth 48h	VACV Venus inh
N#Cc1ccc(OCC(O)CN2CCN(C(c3ccccc3)c3ccccc3)CC2)cc1 (stereo not given)	-14%	-24%	12µM*	?	-11%
Cc1ccc(C)n1-c1nnc(N2CCCC(C(=O)Nc3ccccc3Br)C2)s1 (stereo not given)	·	-2%	·	·	-13%
C=CCc1ccccc1OCC(=O)NNC(=S)NCc1ccccc1	20%	i	10µM*	37%	-15%
COc1ccc(-n2c(-c3ccc(Br)cc3)c[n+]3c2CCc2ccccc2-3)cc1	-9%	·	0.47µM*	1.9µM*	·
CCc1ccc(-c2csc3[n+]2CCN3C(C)=O)cc1	37%	-2%	?	2.9µM*	-4%
CCOC(=O)N1CCc2c(sc3c2c(=O)n(-c2ccc(CC)cc2)c(=O)n3CC(=O)NCC2CCCO2)C1 (stereo not given)	3%	·	?	5.2µM*	·
COc1cccc(CNC(=O)C(=O)NCCC2CCCCN2S(=O)(=O)c2cccs2)c1 (stereo not given)	-21%	-22%	?	?	-29%
COc1ccc(C)cc1NC(=O)CN1CCN(S(=O)(=O)c2ccc(Cl)cc2)CC1	8%	·	?	12µM*	-9%
CCOC(=O)C1CCN(CC(O)COc2ccc(S(=O)(=O)N3CCCC3)cc2[N+](=O)[O-])CC1 (stereo not given)	-16%	-2%	?	8.3µM*	-11%
CCCCCCCNC(=O)C1(CC2CC(c3ccc(Cl)cc3)=NO2)CCNCC1 (stereo not given)	-2%	?	6.6µM*	-77%	?
COc1ccc2c(c1)-c1nc(-n3ncc(C(=O)NCc4cccc(C)n4)c3C3CC3)ncc1CC2	·	-3%	·	·	-3%
CCC(C)NC(=O)c1cccc(NC(=O)c2nsc3ccccc23)c1 (stereo not given)	·	-6%	·	·	1%
N#Cc1ccccc1NC(=O)C(=O)NCC(c1cccnc1)N1CCN(c2ccccc2)CC1 (stereo not given)	·	i	·	·	3%
Oc1ccccc1-c1nc(NCc2cccnc2)c2ccccc2n1	15%	?	?	15µM*	?
O=C(N/N=C/c1ccccc1C(=O)O)c1ccc(COc2cccc3cccnc23)cc1	-3%	-2%	19%	37%	0%
COc1ccc(C(=O)OCn2nnc3ccccc3c2=O)cc1[N+](=O)[O-]	-4%	1%	24%	49%	-5%
COCc1cc(Sc2ccc(Cl)cc2)nc(-c2ccccc2)n1	56%	-11%	0%	?	-5%
CCOc1ccc(NC(=O)CC2C(=O)N(c3ccccc3)C(=O)N2CCc2sccc2C)cc1 (stereo not given)	·	-11%	·	·	-2%
CC(C)CN(Cc1cc(=O)oc2cc(-c3ccccc3)c(O)cc12)CC(C)C	19%	?	?	0.33µM*	3%
COc1ccccc1Nc1ncnc2nc[nH]c12	12%	·	?	·	·
Oc1cccc(Nc2nc(NCC3CCCO3)c3ccccc3n2)c1 (stereo not given)	-6%	?	-18%	0.37µM*	?

Screening results deposited in PubChem BioAssay by National Center for Advancing Translational Sciences (NCATS).
